# In the library only some 6% were active in any assay of this set; here they are far more common.
# D1 antagonist: antagonists of human D1 dopamine receptor | P21728 | HEK293 TREx D1 cells, calcium flux, dopamine EC80; active compounds read low | activity change, negative = inhibition, % at 10 µM | actives 3.2% (n = 360,000); in the data active means activity change below about -30%; further: on the % scale 0 is the no-effect control and ±100 the full control effect
# Target sequence (P21728 whole entry, looked up): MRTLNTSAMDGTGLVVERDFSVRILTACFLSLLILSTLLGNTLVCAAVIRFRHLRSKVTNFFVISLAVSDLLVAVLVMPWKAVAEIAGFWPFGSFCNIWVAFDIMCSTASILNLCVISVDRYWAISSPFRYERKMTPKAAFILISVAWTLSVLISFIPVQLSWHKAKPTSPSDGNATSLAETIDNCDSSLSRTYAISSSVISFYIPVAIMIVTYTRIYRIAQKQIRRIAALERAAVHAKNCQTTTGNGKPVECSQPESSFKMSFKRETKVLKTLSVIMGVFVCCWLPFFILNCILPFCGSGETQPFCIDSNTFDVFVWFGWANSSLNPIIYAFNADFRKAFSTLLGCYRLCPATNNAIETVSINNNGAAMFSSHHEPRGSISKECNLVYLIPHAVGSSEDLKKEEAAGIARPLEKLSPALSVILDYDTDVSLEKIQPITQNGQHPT
#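 Using tetracycline-induced force-coupled D1 Hek293 cells and a calcium dye, signals were followed for 180 s after compound, then for 180 s after EC80 dopamine, to detect inhibitors.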
# D1 potentiator: potentiators of human D1 dopamine receptor | potentiation, % at 10 µM | actives 0.036% (n = 360,000) | HEK293 TREx D1 cells, calcium flux, dopamine EC20 potentiation | P21728; in the data active means potentiation above about 30%; further: 0% is about no effect
# D1 ag: agonists of human D1 dopamine receptor; P21728; HEK293 T-REx D1 cells, calcium flux, agonist mode; activation, % at 2 µM; actives 1% (n = 360,000); in the data active means activation above about 30%; further: 0% is about no effect
#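 Inducible HEK293 T-REx D1 cells, force-coupled to calcium signalling, were plated at 4000 cells/well with tetracycline and held overnight at 30 C. After no-wash calcium dye loading, compound-evoked calcium rise over 180 s flagged agonists.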
# DRD3 antagonist: antagonists of human D3 dopamine receptor; P35462; D3R cells, DiscoveRx beta-arrestin luminescence, antagonist mode; active compounds read low; max response, negative = inhibition, %; actives 2.5% (n = 360,000); AID 652054; in the data active means max response below about -50%; inconclusive means no clear call, values can overlap the other calls; further: on the % scale 0 is the no-effect control and ±100 the full control effect
#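 Cells plated overnight at 1500 cells/well, then exposed to library compounds with dopamine controls for 90 minutes at 37 degrees C. DiscoveRx reagent added for 30–60 minutes at room temperature; luminescence read, quantitative HTS format.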
# D3 ag: D3 dopamine receptor (human) agonism. D3R DiscoveRx beta-arrestin cells, luminescence, 90 min. max activation, %. P35462. actives 0.58% (n = 410,000); in the data active means max activation above about 30%; further: 0% is about no effect
#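 Cells at 1500/well, incubated overnight, then treated with pinned compounds (dopamine as control) for 90 min at 37 degrees C. DiscoveRx reagent added for 30 - 60 minutes at room temperature; luminescence read.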
# * hit, by the source's call; ? = inconclusive; nt = no result shown.
SMILES,D1 antagonist,D1 potentiator,D1 ag,DRD3 antagonist,D3 ag
COc1ccc(C)cc1N(C(=O)c1snc(C(N)=O)c1N)C(C(=O)NC1CCCCC1)c1ccc(C)o1 (centres undefined),6,3,4,-4,-11
Cc1ccc2[nH]c(C(=O)N3CCCC(Nc4ccc(F)cc4)C3)cc2c1 (centres undefined),-30*,-8,3,-12,2
O=C(CSc1ccc(-c2ccc(Cl)cc2)nn1)Nc1ccc2c(c1)OCCO2,-31*,-7,1,1,2
CSc1ncc(Cl)c(C(=O)N(C)c2ccccc2)n1,9,-1,-1,nt,7
CCOC(=O)C1(CCOc2ccccc2)CCN(Cc2ccc(O)c(OC)c2)CC1,-24,4,16,?,-19
CN1CCN(C2CN(CCc3ccccc3)S(=O)(=O)C2)CC1 (centres undefined),nt,nt,nt,0,-7
Cc1ccc(Cc2nc3ccccc3nc2SCC(=O)N2CCN(c3ccccc3F)CC2)cc1,-6,-3,0,nt,3
COc1cc(/C=C(\C#N)C(=O)c2c[nH]c3ccccc23)cc(OC)c1O,-4,-2,45*,-13,6
CNc1ncnc2c1ncn2[C@H]1CN(Cc2ccccc2)C[C@@H](CO)O1,nt,nt,nt,-8,-8
O=C(Nc1nnc(SCC(=O)N2CCCCC2)s1)c1c(F)cccc1F,8,-2,2,6,-28
COc1cccc(NC(=O)C(Sc2nnc(Nc3ccccc3C)s2)c2ccccc2)c1 (centres undefined),3,-6,0,-54*,-11
Cc1cc(NC(=O)C(=O)NCc2cccc(Cl)c2)no1,-33*,2,5,-7,14
CCOC(=O)c1cc2c(ccn2C)n1CC(=O)N1CCN(c2ccc(F)cc2)CC1,13,6,0,12,1
COc1ccc(Nc2nc3ccccc3nc2NS(=O)(=O)c2ccc(Cl)cc2)cc1OC,-26,-4,19,nt,20
COc1ccc(OC)c(/C=N/NC(=O)c2cc(-c3ccc(C)o3)nc3ccccc23)c1,10,0,1,20,37*
Cc1ccccc1NC1c2ccccc2C(=O)N1Cc1ccco1 (centres undefined),-17,nt,1,1,0
COc1ccc2[nH]cc(C(=O)CN3CCN(C/C=C/c4ccccc4)CC3)c2c1,-3,-2,86*,nt,nt
Cc1cc(CSC(=N)N)c(CSC(=N)N)cc1C,-95*,-3,2,-21,-4
N#Cc1c(C(F)(F)F)cc(-c2ccco2)nc1SCc1ccncc1,-10,-3,37*,-2,-1
COc1cccc(NC(=S)N2CCC(C(=O)c3ccc(F)cc3)CC2)c1,nt,nt,nt,4,-5
COC(=O)CN1C(C)=Nc2ccc(C)cc2C1c1ccccc1 (centres undefined),7,-7,2,7,-9
O=C(CSc1nc2c([nH]c3ccccc32)c(=O)n1-c1ccc(Cl)cc1)N1CCCCCC1,-2,-4,2,nt,1
COC(=O)c1cccc(C23CC4(C2)[C@H](CN(Cc2ccc(-c5ccccc5)cc2)[C@@H]4c2ccccc2)C3c2ccc(Cl)nc2)c1 (some centres undefined),-36*,-9,2,-20,11
CN(C(=O)COC(=O)C1COc2ccccc2O1)C1(C#N)CCCCC1 (centres undefined),-4,0,2,0,2
COC(=O)c1ccccc1NC(=O)Cn1cnc([N+](=O)[O-])c1,-89*,-1,5,10,-2
SMILES,D1 antagonist,D1 potentiator,D1 ag,DRD3 antagonist,D3 ag
Cc1ccc(C)c(NC(=S)NC(NC(=O)N(C)C)C(Cl)(Cl)Cl)c1 (centres undefined),-10,-4,-1,-25,4
O=C(Cn1cc(COc2ccc(Br)cc2[N+](=O)[O-])nn1)c1ccc(O)cc1,nt,nt,nt,-59*,-14
COc1ccc(NS(=O)(=O)c2cccc(-c3nnc(-c4ccccc4)o3)c2)cc1,-32*,-3,0,49,12
CC(=O)Nc1ccc(Br)cc1C(=O)C(=O)O,-1,5,0,-22,-10
O=C(CCCn1cncn1)N1CCCC(Nc2ccc(F)cc2)C1 (centres undefined),-10,-4,0,-26,-1
CCCS(=O)(=O)N1CCN(Cc2ccccc2C(F)(F)F)CC1,7,4,1,?,-5
Cc1c(NC(=O)CSc2nnnn2-c2ccc(F)cc2)c(=O)n(-c2ccccc2)n1C,-27,-2,2,-2,-1
O=C(COC(=O)c1ccccc1Br)Nc1cccnc1Cl,nt,nt,nt,-29,1
O=C(Nc1cccc(S(=O)(=O)N2CCOCC2)c1)C1CCCN(C(=O)c2ccc(Cl)cc2)C1 (centres undefined),-21,-6,3,-7,3
c1coc(Cn2nnnc2CN2CCN(C3CCCC3)CC2)c1,-8,-8,-2,-69*,-3
CN(CCOC(=O)c1cccc(F)c1)Cc1ccccc1,-2,-4,2,-88*,-6
Cn1c(C(=O)NCCCN2CCc3ccccc3C2)cc2c(=O)n(C)c3ccccc3c21,11,nt,0,-70*,-16
O=C1/C(=C/c2cccs2)Sc2ccccc21,-93*,1,3,9,-8
COc1cc2c(cc1OC)CN(CCC(C)c1ccc(Cl)cc1)CC2 (centres undefined),nt,nt,nt,-91*,-14
COc1ccccc1C(=O)n1nc(-c2cccnc2)nc1NCc1ccccc1,7,-2,3,3,4
COc1ccc(/C(C)=N/NC(=O)Cn2nc([N+](=O)[O-])cc2C)cc1,7,1,1,1,51*
CC1(C(=O)NS(=O)(=O)c2cccc(Cl)c2)CCN1C(=O)Cc1ccc(Cl)cc1Cl (centres undefined),nt,nt,nt,-83*,-26
Cc1cc(N2CCC(C)CC2)c(F)cc1[N+](=O)[O-],6,-2,-1,-21,-3
CCOc1ccccc1C(=O)N1CC(=O)Nc2ccc(C)cc2C1c1ccccc1 (centres undefined),-3,0,10,nt,1
CCOC(=O)C1CCN(Cc2cc(=O)oc3cc(C)ccc23)CC1,-7,-1,3,-2,9
CCN(CC)S(=O)(=O)c1ccc2c(c1)N(CC(=O)N1CCN(c3cccc(C)c3C)CC1)C(=O)CO2,2,-2,4,nt,10
COc1cccc(NC(=O)N(CCCN2CCOCC2)C(C)c2cc3cccc(OC)c3o2)c1 (centres undefined),-4,-3,0,?,-14
CC(=O)c1ccccc1OCCOCCOc1ccccc1C(C)=O,-34*,-7,25,6,8
COc1ccc2oc(=O)c(-c3nc(-c4ccc(C)c(C)c4)cs3)cc2c1,-6,-1,5,nt,1
